In all, about 5,500 compounds went through this assay and about 2,000 (36%) were called active. Roughly 18% stayed inconclusive and do not appear here. This is one part of the list. A number with no mark means an inactive call. No stated cut-off is given here; in the data, active means normalized growth mostly below about 0.91 (no sharp cut-off); inconclusive means no clear call, values can overlap the other calls; inactive means mostly above about 0.92.
Assay: chemical genetic growth profiling, strain panel (AID 1159580);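 further: tested at 20 µM; growth read once vehicle control cultures reached saturation at 30 °C; 1 = growth at the plate median or of vehicle wells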
Conditions: S. cerevisiae deletion strains, growth OD
[1] = locus YDL101C, strain DUN1, stronger effect = lower value
[2] = locus YHR030C, strain SLT2, stronger effect = lower value
[3] = locus YAL013W, strain DEP1, stronger effect = lower value
[4] = locus YBR229C, strain ROT2, stronger effect = lower value
[5] = locus YDR150W, strain NUM1, stronger effect = lower value
[6] = locus YEL061C, strain CIN8, stronger effect = lower value
[7] = locus YGR078C, strain PAC10, stronger effect = lower value
[8] = locus YHR087W, strain rtc3, stronger effect = lower value
[9] = locus YJR043C, strain POL32, stronger effect = lower value
[10] = locus YJR075W, strain HOC1, stronger effect = lower value
[11] = locus YKL190W, strain CNB1, stronger effect = lower value
[12] = locus YLR039C, strain RIC1, stronger effect = lower value
[13] = locus YLR058C, strain SHM2 (second series), stronger effect = lower value
[14] = locus YLR085C, strain ARP6, stronger effect = lower value
[15] = locus YLR262C, strain YPT6, stronger effect = lower value
[16] = locus YML094W, strain GIM5, stronger effect = lower value
[17] = locus YMR219W, strain ESC1, stronger effect = lower value
[18] = locus YMR263W, strain SAP30, stronger effect = lower value
[19] = locus YNL153C, strain GIM3, stronger effect = lower value
[20] = locus YNL298W, strain CLA4 (second series), stronger effect = lower value
[21] = locus YNL322C, strain KRE1, stronger effect = lower value
[22] = locus YNR030W, strain Alg12, stronger effect = lower value
[23] = locus YOL006C, strain TOP1, stronger effect = lower value
[24] = locus YPL055C, strain LGE1, stronger effect = lower value
[25] = locus YPL241C, strain CIN2, stronger effect = lower value
[26] = locus YPR135W, strain CTF4, stronger effect = lower value

SMILES: O=[N+]([O-])c1cc(C(F)(F)F)ccc1Sc1n[nH]c(-c2cc(Cl)cc(Cl)c2)n1
- normalized growth (locus YAR019C, strain CDC15, stronger effect = lower value): 0.925
- normalized growth (locus YBL105C, strain PKC1, stronger effect = lower value): 0.954
- normalized growth (locus YBR135W, strain CKS1, stronger effect = lower value): 0.951
- normalized growth (locus YBR136W, strain MEC1, stronger effect = lower value): 0.936
- normalized growth (locus YBR160W, strain CDC28, stronger effect = lower value): 0.935
- normalized growth (locus YDL017W, strain CDC7, stronger effect = lower value): 0.95
- normalized growth (locus YDL028C, strain MPS1, stronger effect = lower value): 0.917
- normalized growth [1]: 0.987
- normalized growth (locus YDL108W, strain KIN28, stronger effect = lower value): 0.94
- normalized growth (locus YDL132W, strain cdc53, stronger effect = lower value): 0.937
- normalized growth (locus YDL214C, strain PRR2, stronger effect = lower value): 0.537 (active)
- normalized growth (locus YDR052C, strain DBF4, stronger effect = lower value): 0.944
- normalized growth (locus YDR054C, strain cdc34, stronger effect = lower value): 0.896
- normalized growth (locus YDR226W, strain ADK1, stronger effect = lower value): 0.943
- normalized growth (locus YDR477W, strain SNF1, stronger effect = lower value): 0.578 (active)
- normalized growth (locus YER123W, strain YCK3, stronger effect = lower value): 0.329 (active)
- normalized growth (locus YER133W, strain GLC7, stronger effect = lower value): 0.716 (active)
- normalized growth (locus YFL009W, strain cdc4, stronger effect = lower value): 0.909
- normalized growth (locus YFL029C, strain CAK1, stronger effect = lower value): 0.929
- normalized growth (locus YFR003C, strain YPI1, stronger effect = lower value): 0.954
- normalized growth (locus YFR019W, strain FAB1, stronger effect = lower value): 0.207 (active)
- normalized growth (locus YFR028C, strain CDC14, stronger effect = lower value): 0.933
- normalized growth (locus YGR040W, strain KSS1, stronger effect = lower value): 0.678 (active)
- normalized growth (locus YGR052W, strain FMP48, stronger effect = lower value): 0.541 (active)
- normalized growth (locus YGR092W, strain DBF2, stronger effect = lower value): 0.129 (active)
- normalized growth [2]: 0.147 (active)
- normalized growth (locus YHR079C, strain IRE1, stronger effect = lower value): 0.131 (active)
- normalized growth (locus YHR082C, strain KSP1, stronger effect = lower value): 0.231 (active)
- normalized growth (locus YHR205W, strain SCH9, stronger effect = lower value): 0.472 (active)
- normalized growth (locus YIL147C, strain SLN1, stronger effect = lower value): 0.929
- normalized growth (locus YJL095W, strain BCK1, stronger effect = lower value): 0.228 (active)
- normalized growth (locus YJL128C, strain PBS2, stronger effect = lower value): 0.811
- normalized growth (locus YJL157C, strain FAR1, stronger effect = lower value): 0.15 (active)
- normalized growth (locus YJR016C, strain ILV3, stronger effect = lower value): 0.939
- normalized growth (locus YJR066W, strain TOR1 (second series), stronger effect = lower value): 0.203 (active)
- normalized growth (locus YJR066W, strain TOR1, stronger effect = lower value): 0.16 (active)
- normalized growth (locus YKL048C, strain ELM1, stronger effect = lower value): 0.298 (active)
- normalized growth (locus YKL067W, strain YNK1, stronger effect = lower value): 0.426 (active)
- normalized growth (locus YKL101W, strain HSL1, stronger effect = lower value): 0.201 (active)
- normalized growth (locus YKL193C, strain SDS22, stronger effect = lower value): 0.94
- normalized growth (locus YKL203C, strain TOR2, stronger effect = lower value): 0.601 (active)
- normalized growth (locus YLR113W, strain HOG1, stronger effect = lower value): 0.223 (active)
- normalized growth (locus YLR133W, strain CKI1, stronger effect = lower value): 0.164 (active)
- normalized growth (locus YLR403W, strain SFP1, stronger effect = lower value): 0.602 (active)
- normalized growth (locus YML070W, strain DAK1, stronger effect = lower value): 0.293 (active)
- normalized growth (locus YMR001C, strain CDC5, stronger effect = lower value): 0.925
- normalized growth (locus YMR205C, strain PFK2 (second series), stronger effect = lower value): 0.399 (active)
- normalized growth (locus YMR277W, strain FCP1, stronger effect = lower value): 0.926
- normalized growth (locus YNL006W, strain LST8, stronger effect = lower value): 0.931
- normalized growth (locus YNL020C, strain ARK1, stronger effect = lower value): 0.133 (active)
- normalized growth (locus YNL161W, strain CBK1, stronger effect = lower value): 0.949
- normalized growth (locus YNL183C, strain NPR1, stronger effect = lower value): 0.497 (active)
- normalized growth (locus YNL207W, strain RIO2, stronger effect = lower value): 0.948
- normalized growth (locus YNL222W, strain SSU72, stronger effect = lower value): 0.935
- normalized growth (locus YNL307C, strain MCK1 (second series), stronger effect = lower value): 0.14 (active)
- normalized growth (locus YOL078W, strain AVO1, stronger effect = lower value): 0.943
- normalized growth (locus YOL136C, strain PFK27, stronger effect = lower value): 0.194 (active)
- normalized growth (locus YOR061W, strain CKA2, stronger effect = lower value): 0.164 (active)
- normalized growth (locus YOR119C, strain RIO1, stronger effect = lower value): 0.673 (active)
- normalized growth (locus YOR231W, strain MKK1, stronger effect = lower value): 0.155 (active)
- normalized growth (locus YOR329C, strain SCD5, stronger effect = lower value): 0.939
- normalized growth (locus YPL031C, strain PHO85, stronger effect = lower value): 0.32 (active)
- normalized growth (locus YPL153C, strain RAD53, stronger effect = lower value): 0.26 (active)
- normalized growth (locus YPL204W, strain HRR25, stronger effect = lower value): 0.255 (active)
- normalized growth (locus YPL209C, strain IPL1, stronger effect = lower value): 0.948
- normalized growth (locus YPL256C, strain CLN2, stronger effect = lower value): 0.166 (active)
- normalized growth (locus YPR025C, strain CCL1, stronger effect = lower value): 0.952
- normalized growth (locus YPR106W, strain ISR1, stronger effect = lower value): 0.944
- normalized growth (locus YPR111W, strain DBF20, stronger effect = lower value): 0.908
- normalized growth (strain NNK1, stronger effect = lower value): 0.917
- normalized growth (strain TSCII, stronger effect = lower value): 0.919

SMILES: Cn1c(Sc2ccc(C(F)(F)F)cc2[N+](=O)[O-])nnc1C(F)(F)F
- normalized growth [3]: 1
- normalized growth [4]: 1.01
- normalized growth [1]: 1.02
- normalized growth [5]: 0.988
- normalized growth [6]: 1
- normalized growth [7]: 1.01
- normalized growth [2]: 1.04
- normalized growth [8]: 1
- normalized growth [9]: 1
- normalized growth [10]: 0.973
- normalized growth [11]: 1.01
- normalized growth [12]: 1.02
- normalized growth [13]: 1.01
- normalized growth [14]: 1.05
- normalized growth [15]: 1.01
- normalized growth [16]: 1.05
- normalized growth [17]: 0.996
- normalized growth [18]: 0.994
- normalized growth (locus YNL128W, strain TEP1, stronger effect = lower value): 0.994
- normalized growth [19]: 1
- normalized growth [20]: 0.993
- normalized growth [21]: 1
- normalized growth [22]: 1.02
- normalized growth [23]: 0.899
- normalized growth [24]: 1.01
- normalized growth [25]: 1.11
- normalized growth [26]: 1.05

SMILES: Nc1nc(Sc2ccc(C(F)(F)F)cc2[N+](=O)[O-])n[nH]1
- normalized growth [3]: 0.988
- normalized growth [4]: 0.998
- normalized growth [1]: 1.02
- normalized growth [5]: 0.901
- normalized growth [6]: 1.02
- normalized growth [7]: 1.01
- normalized growth [2]: 1.03
- normalized growth [8]: 0.988
- normalized growth [9]: 1.01
- normalized growth [10]: 1.01
- normalized growth [11]: 1
- normalized growth [12]: 1.07
- normalized growth [13]: 1.01
- normalized growth [14]: 1.16
- normalized growth [15]: 1.03
- normalized growth [16]: 0.995
- normalized growth [17]: 1
- normalized growth [18]: 1.01
- normalized growth (locus YMR307W, strain GAS1, stronger effect = lower value): 1.24
- normalized growth [19]: 1.01
- normalized growth [20]: 1.01
- normalized growth [21]: 1
- normalized growth [22]: 0.999
- normalized growth [23]: 1.06
- normalized growth [24]: 0.872
- normalized growth [25]: 1.08
- normalized growth [26]: 0.892

SMILES: O=[N+]([O-])c1cc(C(F)(F)F)ccc1Sc1ccc(Cl)cc1
- normalized growth [3]: 1
- normalized growth [4]: 1.01
- normalized growth [1]: 1
- normalized growth (locus YDL134C, strain PPH21, stronger effect = lower value): 0.98
- normalized growth [5]: 0.957
- normalized growth [6]: 1.01
- normalized growth [7]: 1.01
- normalized growth [2]: 0.901
- normalized growth [8]: 1.01
- normalized growth [9]: 1
- normalized growth [10]: 1.02
- normalized growth [11]: 1.01
- normalized growth [12]: 0.928
- normalized growth [13]: 1
- normalized growth [14]: 0.757 (active)
- normalized growth [15]: 0.967
- normalized growth [16]: 0.97
- normalized growth [17]: 1.01
- normalized growth [18]: 1.01
- normalized growth [19]: 1.02
- normalized growth [20]: 0.995
- normalized growth [21]: 0.996
- normalized growth [22]: 0.978
- normalized growth [24]: 1.04
- normalized growth [25]: 0.967
- normalized growth [26]: 0.97
